The nature of assay [1]: qHTS assay for measurement of the activity of small molecule inhibitors on Zika virus induced Caspase-3 activity in human iPSC derived neural progenitor cells (hNPCs) (AID 1224857). Further: nearly all actives have a fitted effect of over 65% in size. In outline: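 Zika virus (2 FFU/cell) infection of human iPSC-derived NPCs, 6 h, following 1 h compound preincubation. Read-out: Caspase-Glo 3/7 luminescence.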
Assay [2] can be described thus: qHTS assay for measurement of the activity of small molecule inhibitors on Zika virus induced Caspase-3 activity in human astrocytoma cells (AID 1224859). In outline:
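Caspase activation in ZIKV-infected SNB-19 cells (2 FFU/cell, 6 h) measured by Caspase-Glo 3/7 luminescence after 30 min RT; compound pre-incubated 1 h; normalised to uninfected and infected controls.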
For orientation: Quantitative high-throughput screening tests each substance at several concentrations.

The nature of assay [3]: Natriuretic polypeptide receptor (hNpr1) antagonism - Pilot counterscreen GloSensor control cell line (AID 1347045; calls by dose curve; further: series mostly up to about 38 µM). In outline: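 HEK293 cGMP-sensor cells; 2% GloSensor reagent 2 h RT; LOPAC compounds in 1:5 titrations 30-50 min; 50 uM SNP 20 min; luminescence pre-read and post-read.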
Assay [4] has as its target Atrial natriuretic peptide receptor 1 (Homo sapiens) (UniProt P16066). Description: Natriuretic polypeptide receptor (hNpr1) antagonism - Pilot screen (AID 1347049; calls by dose curve;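 further: agonist-evoked cGMP luminescence read 20 min after hNppA addition; series mostly up to about 58 µM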). In outline: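 cGMP-sensor HEK293/hNpr1 cells, 1500/well, plated overnight at 37C. 2% GloSensor reagent, 2 h RT. Compound (23 nL pin transfer) 30 min RT, baseline luminescence pre-read. 0.1 nM hNppA, 20 min RT, post-read.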

For assay [5], the target named is Atrial natriuretic peptide receptor 2 (Homo sapiens) (UniProt P20594). Description: Natriuretic polypeptide receptor (hNpr2) antagonism - Pilot subtype selectivity assay (AID 1347050; calls by dose curve). In outline:
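Luminescence from a genetically encoded cGMP luciferase biosensor in hNpr2-expressing HEK293 cells is read before and 20 min after adding 1 nM hNppC. Test compounds, in interplate 1:5 titrations, are added 30-50 min ahead of the agonist.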

Assay [6] can be described thus: NS1 protein of Zika virus - qHTS assay to identify small molecule inhibitors in human HEK 293 cells (AID 1347053). Further: series mostly up to about 46 µM; nearly all actives have a fitted effect of over 55% in size. In outline:
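TR-FRET signal from two anti-ZIKV NS1 antibodies quantified NS1 in HEK 293 cells 24 h after MR766 infection at MOI = 0.5; compounds were added 1 h before virus. Uninfected cells and infected cells defined the NS1 normalization range.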

In assay [7] the target is T1, Tyrosine-protein phosphatase non-receptor type substrate 1 (Homo sapiens) + Leukocyte surface antigen CD47 (Homo sapiens) (UniProt P78324+Q08722). Put plainly: CD47-SIRPalpha protein protein interaction - LANCE assay qHTS validation (AID 1347057; active means well fitted curve in the direction sought with a large enough effect in the signal ratio, with a control signal flat, not every such curve was filed as active; the % refers to the signal ratio; further: series mostly up to about 38 µM). In outline: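 Inhibition of soluble CD47/SIRPalpha ectodomain association by titrated compounds, measured as 665/615 nm time-resolved FRET ratio after sequential 30 min room-temperature incubations.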
T1 sequence (P78324 whole entry, looked up, the tested form may be a part): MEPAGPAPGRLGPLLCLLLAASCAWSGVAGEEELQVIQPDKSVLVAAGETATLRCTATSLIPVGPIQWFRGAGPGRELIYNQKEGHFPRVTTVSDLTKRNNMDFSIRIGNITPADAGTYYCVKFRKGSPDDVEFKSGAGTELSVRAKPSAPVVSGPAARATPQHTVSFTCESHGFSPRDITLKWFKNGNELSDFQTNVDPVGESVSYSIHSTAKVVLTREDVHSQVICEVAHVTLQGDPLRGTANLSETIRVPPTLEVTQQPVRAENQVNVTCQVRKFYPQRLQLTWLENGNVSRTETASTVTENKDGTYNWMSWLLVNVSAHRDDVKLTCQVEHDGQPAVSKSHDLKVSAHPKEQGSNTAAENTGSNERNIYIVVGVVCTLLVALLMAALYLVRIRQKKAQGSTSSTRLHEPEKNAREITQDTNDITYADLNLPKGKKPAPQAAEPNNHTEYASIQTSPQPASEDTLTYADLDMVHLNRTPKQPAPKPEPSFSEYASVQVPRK
T1 sequence (Q08722 whole entry, looked up, the tested form may be a part): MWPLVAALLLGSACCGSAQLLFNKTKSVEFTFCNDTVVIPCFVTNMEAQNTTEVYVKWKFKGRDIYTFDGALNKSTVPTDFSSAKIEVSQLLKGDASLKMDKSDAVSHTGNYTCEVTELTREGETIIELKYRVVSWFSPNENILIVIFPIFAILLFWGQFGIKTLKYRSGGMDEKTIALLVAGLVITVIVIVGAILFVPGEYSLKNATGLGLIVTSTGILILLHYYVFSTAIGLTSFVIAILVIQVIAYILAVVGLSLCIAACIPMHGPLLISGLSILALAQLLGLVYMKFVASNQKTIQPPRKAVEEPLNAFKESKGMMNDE
In general terms: In TR-FRET formats the signal depends on donor and acceptor labels being close together.

For assay [8], the target named is T1, Tyrosine-protein phosphatase non-receptor type substrate 1 (Homo sapiens) + Leukocyte surface antigen CD47 (Homo sapiens). Description: CD47-SIRPalpha protein protein interaction - HTRF assay qHTS validation (AID 1347058; active means well fitted curve in the direction sought with a large enough effect in the signal ratio, not every such curve was filed as active; the % refers to the signal ratio; further: series mostly up to about 38 µM). In outline: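 Soluble extracellular domains (6His-CD47, Avi-tag-biotinylated SIRPalpha) in PBS pH 7.4 with 0.05% IGEPAL CA-630. Compounds were preincubated 30 min at RT with CD47 and anti-His-Eu, then SIRPalpha and SAV-XL665 were added. TR-FRET 665/615 ratio.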

Assay [9] has the same target. Description: CD47-SIRPalpha protein protein interaction - Alpha assay qHTS validation (AID 1347059).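 Further: bead proximity luminescence from CD47 binding SIRPalpha after compound preincubation with SIRPalpha.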 Further: potency means the concentration at half of the fitted maximal effect. In outline: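 SIRPalpha-biotin 25 nM + cpd, 30 min RT, dark; add CD47-His 12.5 nM, 30 min; add Ni-NTA/SAV beads 10 ug/mL, 30 min; AlphaScreen. Buffer PBS pH 7.4 + 0.05% IGEPAL CA-630. Non-biotinylated SIRPalpha as control inhibitor.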
For assay [10], the target named is Parathyroid hormone/parathyroid hormone-related peptide receptor (Homo sapiens) (UniProt Q03431). Description: qHTS for PTHR1 Agonists: Optimization Screen against the NCGC LOPAC library (AID 1347079).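 Further: GloSensor cAMP luminescence in HEK-293 GP2 cells expressing human PTHR1 with IBMX.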 In outline: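 Signal increase flags agonism. GP2 cells, derived from HEK-293, express human PTHR1 and a GloSensor cAMP construct.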
Sequence of Parathyroid hormone/parathyroid hormone-related peptide receptor (Homo sapiens) (Q03431 whole entry, looked up): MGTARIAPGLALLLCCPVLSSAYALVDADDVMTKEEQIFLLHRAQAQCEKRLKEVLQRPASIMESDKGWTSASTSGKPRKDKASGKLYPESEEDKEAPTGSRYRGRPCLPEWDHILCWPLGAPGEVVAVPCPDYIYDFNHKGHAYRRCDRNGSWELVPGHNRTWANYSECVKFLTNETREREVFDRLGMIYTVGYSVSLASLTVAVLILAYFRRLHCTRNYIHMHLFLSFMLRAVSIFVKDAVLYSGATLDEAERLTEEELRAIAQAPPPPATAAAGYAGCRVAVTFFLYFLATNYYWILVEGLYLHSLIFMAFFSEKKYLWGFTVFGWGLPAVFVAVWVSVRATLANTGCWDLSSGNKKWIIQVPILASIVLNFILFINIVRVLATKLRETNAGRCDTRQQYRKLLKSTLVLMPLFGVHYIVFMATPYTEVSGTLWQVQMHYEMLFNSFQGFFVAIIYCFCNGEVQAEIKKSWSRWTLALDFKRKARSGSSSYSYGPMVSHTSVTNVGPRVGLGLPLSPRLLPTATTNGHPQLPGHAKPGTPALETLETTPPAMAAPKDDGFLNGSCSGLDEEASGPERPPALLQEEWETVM
Assay [11] deals with N-terminal Xaa-Pro-Lys N-methyltransferase 1 (Homo sapiens) (UniProt Q9BV86). Put plainly: qHTS Assay for Inhibitors of N-terminal methyltransferase 1 (NTMT1): LOPAC validation of the NTMT1 SAHH-coupled ThioGlo3 Assay (AID 1347143).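 Further: SAH from peptide methylation measured as thiol fluorescence via SAHH coupling and ThioGlo3; nearly all actives have a fitted effect of over 70% in size.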 Further: potency means the concentration at half of the fitted maximal effect. In outline: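 Steps: dispense 125nM NTMT1; pin-transfer test compounds at several concentrations, with 1uM RCC1-6 peptide as control; incubate 1 min; start with reagent holding 100uM SAM, 10uM SAHH, 15uM ThioGlo3; read at 0 and 30 min.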
Sequence of N-terminal Xaa-Pro-Lys N-methyltransferase 1 (Homo sapiens) (Q9BV86 whole entry, looked up): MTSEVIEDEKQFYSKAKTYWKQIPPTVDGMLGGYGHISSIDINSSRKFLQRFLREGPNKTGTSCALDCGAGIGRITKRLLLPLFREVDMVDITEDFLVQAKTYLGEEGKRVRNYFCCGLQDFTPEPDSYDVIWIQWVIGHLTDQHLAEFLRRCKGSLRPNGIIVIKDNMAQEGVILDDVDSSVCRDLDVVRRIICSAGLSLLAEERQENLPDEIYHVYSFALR

The target in a further assay is Furin (Homo sapiens) (UniProt P09958). Description: Furin counterscreen qHTS for Zika virus inhibitors (AID 1347149). Further: nearly all actives have a fitted effect of over 70% in size. Further: potency means the concentration at half of the fitted maximal effect. In outline: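 Counterscreen measures cleavage of 2 microM BOC-RVRR-AMC, below its ~15 microM Km, by 5 nM full-length human furin at pH 7.0 after a 15-min compound preincubation. Inhibition derives from the 15-min fluorescence increase at 37C.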
Sequence of Furin (Homo sapiens) (P09958 whole entry, looked up): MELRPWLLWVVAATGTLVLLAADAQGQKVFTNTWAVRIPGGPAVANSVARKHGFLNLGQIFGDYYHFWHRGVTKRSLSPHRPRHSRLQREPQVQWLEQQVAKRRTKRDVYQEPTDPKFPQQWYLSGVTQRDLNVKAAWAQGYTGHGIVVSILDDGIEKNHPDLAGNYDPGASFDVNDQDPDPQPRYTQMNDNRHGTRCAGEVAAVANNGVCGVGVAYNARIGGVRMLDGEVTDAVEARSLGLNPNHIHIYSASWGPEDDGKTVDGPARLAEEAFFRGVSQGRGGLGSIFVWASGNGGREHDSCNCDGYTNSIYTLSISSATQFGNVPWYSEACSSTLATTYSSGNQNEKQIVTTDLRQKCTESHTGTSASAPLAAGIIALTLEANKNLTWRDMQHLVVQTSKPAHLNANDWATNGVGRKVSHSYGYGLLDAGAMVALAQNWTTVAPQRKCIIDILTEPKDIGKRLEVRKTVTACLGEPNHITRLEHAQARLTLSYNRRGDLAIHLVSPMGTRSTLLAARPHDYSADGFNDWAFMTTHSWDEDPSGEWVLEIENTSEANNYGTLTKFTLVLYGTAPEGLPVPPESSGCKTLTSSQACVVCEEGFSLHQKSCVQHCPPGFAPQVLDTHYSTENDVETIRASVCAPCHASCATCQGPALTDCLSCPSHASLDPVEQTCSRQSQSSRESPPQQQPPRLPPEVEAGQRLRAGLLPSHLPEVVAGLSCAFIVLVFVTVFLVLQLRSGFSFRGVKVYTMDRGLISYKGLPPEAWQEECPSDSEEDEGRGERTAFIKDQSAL
(In general: A counterscreen serves to expose hits that act by an unwanted route or on another target.)

The subject of assay [12] is Zika virus NS2B-NS3 protease (unlinked). Description: Optimization of GU AMC qHTS for Zika virus inhibitors: Unlinked NS2B-NS3 protease assay (AID 1347151). Further: nearly all actives have a fitted effect of over 80% in size. Further: potency means the concentration at half of the fitted maximal effect. In outline: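 Unlinked protease (25 nM final); buffer 10 mM Tris-HCl pH 8.0 + 0.01% Tween 20; AMC substrate; 15 min RT, dark; Δfluorescence normalized to no-inhibitor/no-enzyme controls; 4-parameter Hill fit.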
Assay [13] deals with Zika virus NS2B-NS3 protease (linked construct). Put plainly: Confirmatory screen NINDS AMC qHTS for Zika virus inhibitors (AID 1347152).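 Further: AMC fluorescence gain from cleaved Bz-Nle-KRR-AMC substrate over 15 min; top concentration of the series differs between compounds; nearly all actives have a fitted effect of over 70% in size.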 In outline: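 Enzyme (1 nM, linked construct) was preincubated with compound for 15 minutes at room temperature in 10 mM Tris-HCl pH 8.0 with 0.01% Tween 20. Bz-Nle-Lys-Arg-Arg-AMC was then added to 10 microM, and AMC fluorescence was recorded immediately and after 15 minutes.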

Assay [14] has as its system Zika virus NS2B-NS3 protease (unlinked complex). Description: Confirmatory screen GU AMC qHTS for Zika virus inhibitors (AID 1347153). Further: nearly all actives have a fitted effect of over 70% in size. In outline:
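Fluorescence change (ex 340/em 450 nm) over 15 min, ~20% substrate conversion, normalized to no-inhibitor and no-enzyme controls, then Hill-fitted. Unlinked protease at 25 nM; AMC peptide 10 µM.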

Results filed as inconclusive are left out. Activity calls are given as the source filed them. Unless noted, the call rests on the fitted dose curve; in most records, active means well fitted curve in the direction sought with a large enough effect; inconclusive means small, poorly fitted or top-dose-only effect, or another doubt; inactive means no such curve, though single readings can be large; an effect the other way counts as inactive or inconclusive.

Sequence of Atrial natriuretic peptide receptor 1 (Homo sapiens) (P16066 whole entry, looked up): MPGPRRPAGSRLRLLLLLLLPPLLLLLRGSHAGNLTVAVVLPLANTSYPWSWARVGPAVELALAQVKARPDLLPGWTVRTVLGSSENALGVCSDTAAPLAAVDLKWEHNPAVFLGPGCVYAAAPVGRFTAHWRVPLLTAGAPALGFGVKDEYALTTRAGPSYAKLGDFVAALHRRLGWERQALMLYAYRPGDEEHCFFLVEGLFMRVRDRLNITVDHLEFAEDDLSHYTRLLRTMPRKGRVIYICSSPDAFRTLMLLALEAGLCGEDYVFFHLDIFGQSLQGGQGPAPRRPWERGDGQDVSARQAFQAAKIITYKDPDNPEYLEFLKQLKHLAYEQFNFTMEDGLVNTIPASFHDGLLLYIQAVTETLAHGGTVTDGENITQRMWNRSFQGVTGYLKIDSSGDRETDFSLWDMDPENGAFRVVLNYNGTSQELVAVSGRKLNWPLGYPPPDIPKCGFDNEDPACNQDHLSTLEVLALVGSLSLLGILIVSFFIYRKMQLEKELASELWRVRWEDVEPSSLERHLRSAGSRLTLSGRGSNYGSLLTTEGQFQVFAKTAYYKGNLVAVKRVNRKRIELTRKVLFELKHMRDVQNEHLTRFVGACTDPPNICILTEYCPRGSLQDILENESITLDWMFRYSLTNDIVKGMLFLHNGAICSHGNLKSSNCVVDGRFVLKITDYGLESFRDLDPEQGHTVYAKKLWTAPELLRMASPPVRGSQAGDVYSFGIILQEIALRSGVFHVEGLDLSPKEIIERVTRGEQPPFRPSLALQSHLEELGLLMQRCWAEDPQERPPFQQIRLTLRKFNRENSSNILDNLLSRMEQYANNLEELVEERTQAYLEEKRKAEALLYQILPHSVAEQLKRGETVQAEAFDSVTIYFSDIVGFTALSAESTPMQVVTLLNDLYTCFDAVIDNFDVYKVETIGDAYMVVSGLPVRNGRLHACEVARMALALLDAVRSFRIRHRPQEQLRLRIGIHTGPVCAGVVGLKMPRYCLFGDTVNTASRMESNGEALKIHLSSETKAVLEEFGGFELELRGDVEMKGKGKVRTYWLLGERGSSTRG
Sequence of Atrial natriuretic peptide receptor 2 (Homo sapiens) (P20594 whole entry, looked up): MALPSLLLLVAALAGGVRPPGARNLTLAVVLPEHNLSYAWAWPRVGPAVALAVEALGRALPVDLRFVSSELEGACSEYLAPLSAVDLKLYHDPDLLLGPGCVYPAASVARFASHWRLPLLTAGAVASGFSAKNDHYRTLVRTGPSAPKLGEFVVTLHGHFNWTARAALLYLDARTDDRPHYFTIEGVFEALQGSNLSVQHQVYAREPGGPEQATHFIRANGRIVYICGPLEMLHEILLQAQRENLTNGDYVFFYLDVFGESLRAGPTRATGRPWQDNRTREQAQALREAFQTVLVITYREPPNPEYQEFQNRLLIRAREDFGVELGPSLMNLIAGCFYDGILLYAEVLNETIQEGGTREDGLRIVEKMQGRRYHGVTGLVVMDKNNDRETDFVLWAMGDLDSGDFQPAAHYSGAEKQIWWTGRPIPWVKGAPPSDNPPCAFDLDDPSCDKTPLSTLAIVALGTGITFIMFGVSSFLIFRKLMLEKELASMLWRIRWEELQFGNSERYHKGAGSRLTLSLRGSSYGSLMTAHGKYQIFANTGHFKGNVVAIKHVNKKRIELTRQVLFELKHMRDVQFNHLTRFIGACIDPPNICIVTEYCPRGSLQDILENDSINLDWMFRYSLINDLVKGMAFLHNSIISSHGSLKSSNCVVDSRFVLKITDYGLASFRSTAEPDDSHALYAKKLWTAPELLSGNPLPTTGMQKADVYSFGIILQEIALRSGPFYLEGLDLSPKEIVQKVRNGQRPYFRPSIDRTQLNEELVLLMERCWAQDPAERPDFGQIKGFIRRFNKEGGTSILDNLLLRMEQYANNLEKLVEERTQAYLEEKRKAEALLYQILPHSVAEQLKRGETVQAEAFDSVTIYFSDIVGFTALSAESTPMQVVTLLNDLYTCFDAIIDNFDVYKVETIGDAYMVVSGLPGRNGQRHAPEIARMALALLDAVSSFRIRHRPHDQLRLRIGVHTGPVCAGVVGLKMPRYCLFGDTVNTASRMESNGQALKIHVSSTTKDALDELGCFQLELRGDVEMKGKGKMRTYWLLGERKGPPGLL

As to `COc1cc2c(CCNC(C)=O)c[nH]c2cc1O`, the Potency result in assay [1], in [2], in assay [3], in assay [4], in [5] and in assay [6] was “inactive” each time. For the same compound, the Potency result in assay [7], in assay [9], in [10], in assay [11], in assay [13] and in assay [14] was “inactive” throughout. For the same compound, in [8], the result was inactive. For the same compound, the Potency with Furin (Homo sapiens) is 27.1 µM (active); in [12], 26.7 µM (active).

`CC(N)(Cc1ccc(O)c(O)c1)C(=O)O` (stereo not given): the Potency entry in assay [1], in [2], in [3], in assay [4], in assay [5] and in assay [6] was “inactive” in each case. The Potency result in [7], in assay [9], in assay [10] and in assay [12] was “inactive” each time. Besides, in assay [8], the outcome was inactive. Besides, the Potency in assay [11] was 56.2 µM (active).

Turning to `Nn1nnc2ccccc21`, the Potency result in assay [1], in assay [2], in assay [3], in assay [4], in assay [5] and in [6] was “inactive” in each case. For the same compound, the Potency entry in [7], in assay [9], in assay [10], in [11] and in [12] was “inactive” in each case. Moreover, the outcome in assay [8] was inactive.

`CN1CC(O)C(O)C(O)C1CO` (stereo not given): the Potency entry in assay [1], in assay [2], in [3], in assay [4], in assay [5] and in [6] was “inactive” throughout. Moreover, the Potency entry in [7], in assay [9], in assay [10], in [11] and in assay [12] was “inactive” in each case. The outcome in [8] was inactive.

Consider `Nc1nc2c(nc(Br)n2C2OC3COP(=O)(O)O[C@@H]3C2O)c(=O)[nH]1` (stereo not given in full), for which the Potency entry in assay [1], in [2], in assay [3], in assay [4], in assay [5] and in [6] was “inactive” each time. Besides, the Potency entry in assay [7], in assay [9], in assay [10], in [11] and in assay [12] was “inactive” throughout. In addition, the result in assay [8] was inactive.

With `CC1=C(/C=C/C(C)=C/C=C/C(C)=C\C(=O)O)C(C)(C)CCC1`, the Potency entry in assay [1], in assay [2], in assay [3], in [4], in assay [5] and in assay [6] was “inactive” throughout. In addition, the Potency result in [7], in assay [9] and in assay [10] was “inactive” each time. Further, the outcome in [8] was inactive.

In the case of `COc1ccc2c(c1)c(CC(=O)O)c(C)n2Cc1ccc(Cl)cc1`, the Potency entry in [1], in [2], in assay [3], in [4], in [5] and in assay [6] was “inactive” in each case. Moreover, the Potency result in assay [7], in assay [9] and in [10] was “inactive” in each case. For the same compound, the outcome in [8] was inactive.

With `CC(=O)NNC(=O)N1Cc2ccccc2Oc2ccc(Cl)cc21`, the Potency result in [1], in assay [2], in assay [3], in assay [4], in assay [5] and in [6] was “inactive” each time. Further, the Potency result in assay [7], in [9], in assay [10], in assay [11] and in assay [12] was “inactive” each time. Moreover, the result in assay [8] was inactive.

For `O=C(O)c1cccnc1C(=O)O`, the Potency entry in assay [1], in [2], in [3], in [4], in [5] and in assay [6] was “inactive” in each case. Also, the Potency entry in assay [7], in assay [10], in [11] and in [12] was “inactive” each time. Besides, in assay [8], the result was inactive. The Potency in assay [9] was 16.5 µM (active).

With `CCCC[C@@]1(C2CCCC2)Cc2cc(OCC(=O)O)c(Cl)c(Cl)c2C1=O`, the Potency result in assay [1], in [2], in [3], in [4], in assay [5] and in [6] was “inactive” each time. Besides, the Potency entry (in assay [7]; in [9]; in assay [10]; in assay [11]; with Furin (Homo sapiens)) was “inactive” in each case. Further, the result in [8] was inactive.

For the compound `O=c1[nH]c2cc(Cl)ccc2c(O)c1-c1ccc(Oc2ccccc2)cc1`, the Potency result in [1], in assay [2], in [3], in assay [4], in assay [5] and in assay [6] was “inactive” throughout. Further, the Potency entry in assay [7], in assay [9], in assay [10] and in assay [11] was “inactive” throughout. Moreover, in [8], the result was inactive.

(Values after PubChem BioAssay (NCATS).)
